# Laboratory results taken from PubChem BioAssay (Tox21).
# Inconclusive results are not listed. Where a call stands in place of a potency, no number is given. Unmarked numbers belong to inactive results. The source made the active and inactive calls. Calls come from the whole dose curve; as a rule, active = well fitted curve in the direction sought with a large enough effect in the repeat runs; inconclusive = weak or mixed curves; inactive = no such curve, though single readings can be large; an effect the other way counts as inactive or inconclusive.
# Experiments:
# [1] = biological target: Cytochrome P450 2C19 (Homo sapiens) (UniProt P33261); test: Cytochrome P450 Family 2 Subfamily C Member 19 (CYP2C19) small molecule antagonists: luciferase reporter qHTS assay (AID 1671197); note: nearly all actives have a fitted effect of over 65% in size; for activity change, negative = inhibition: series mostly up to about 120 µM
# Cytochrome P450 2C19 (Homo sapiens), sequence (P33261 whole entry, looked up): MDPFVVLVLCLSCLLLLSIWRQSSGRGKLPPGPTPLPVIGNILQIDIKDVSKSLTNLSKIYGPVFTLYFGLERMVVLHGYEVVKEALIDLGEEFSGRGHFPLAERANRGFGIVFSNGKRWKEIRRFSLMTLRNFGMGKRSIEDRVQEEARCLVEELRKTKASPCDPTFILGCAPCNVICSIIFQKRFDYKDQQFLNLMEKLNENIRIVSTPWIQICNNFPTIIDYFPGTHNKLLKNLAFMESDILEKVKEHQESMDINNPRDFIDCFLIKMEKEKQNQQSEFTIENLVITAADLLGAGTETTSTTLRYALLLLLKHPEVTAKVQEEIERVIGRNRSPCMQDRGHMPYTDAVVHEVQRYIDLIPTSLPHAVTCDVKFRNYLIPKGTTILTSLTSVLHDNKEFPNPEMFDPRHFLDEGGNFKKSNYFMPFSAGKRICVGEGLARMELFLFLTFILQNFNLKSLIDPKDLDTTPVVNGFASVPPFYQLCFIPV
# Method in brief: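 P450-Glo CYP2C19 screening system; proluciferin substrate; DMSO compound stocks; 10 min RT preincubation; NADPH regeneration, 1 h at 37C; luciferin detection reagent, 20 min RT; luminescence as RLU.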
# [2] = biological target: Cytochrome P450 2C9 (Homo sapiens) (UniProt P11712); test: Cytochrome P450 Family 2 Subfamily C Member 9 (CYP2C9) small molecule antagonists: luciferase reporter qHTS assay (AID 1671198); note: nearly all actives have a fitted effect of over 50% in size; for activity change, negative = inhibition: series mostly up to about 120 µM
# Cytochrome P450 2C9 (Homo sapiens), sequence (P11712 whole entry, looked up): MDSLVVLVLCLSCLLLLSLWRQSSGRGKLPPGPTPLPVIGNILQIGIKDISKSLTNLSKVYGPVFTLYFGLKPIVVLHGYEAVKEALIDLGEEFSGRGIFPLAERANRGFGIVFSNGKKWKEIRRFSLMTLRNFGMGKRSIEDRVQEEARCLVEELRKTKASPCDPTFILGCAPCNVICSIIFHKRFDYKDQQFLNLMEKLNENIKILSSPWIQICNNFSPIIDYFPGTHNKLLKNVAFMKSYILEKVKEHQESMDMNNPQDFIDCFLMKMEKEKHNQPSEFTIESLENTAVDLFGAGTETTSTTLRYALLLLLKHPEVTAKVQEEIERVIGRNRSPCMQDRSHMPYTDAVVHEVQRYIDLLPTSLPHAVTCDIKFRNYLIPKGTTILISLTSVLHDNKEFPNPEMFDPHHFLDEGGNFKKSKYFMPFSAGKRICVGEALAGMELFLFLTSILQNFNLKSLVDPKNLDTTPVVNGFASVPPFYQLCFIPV
# Method in brief: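 CYP2C9 activity was measured with a P450-Glo proluciferin substrate. Enzyme–substrate mix was held with compound for 10 min at room temperature, then NADPH regeneration solution was added for 1 h at 37C. Luciferin product was read as luminescence.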
# [3] = biological target: Cytochrome P450 1A2 (Homo sapiens) (UniProt P05177); test: Cytochrome P450 Family 1 Subfamily A Member 2 (CYP1A2) small molecule antagonists: luciferase reporter qHTS assay (AID 1671199); note: nearly all actives have a fitted effect of over 50% in size; for activity change, negative = inhibition: series mostly up to about 120 µM
# Cytochrome P450 1A2 (Homo sapiens), sequence (P05177 whole entry, looked up): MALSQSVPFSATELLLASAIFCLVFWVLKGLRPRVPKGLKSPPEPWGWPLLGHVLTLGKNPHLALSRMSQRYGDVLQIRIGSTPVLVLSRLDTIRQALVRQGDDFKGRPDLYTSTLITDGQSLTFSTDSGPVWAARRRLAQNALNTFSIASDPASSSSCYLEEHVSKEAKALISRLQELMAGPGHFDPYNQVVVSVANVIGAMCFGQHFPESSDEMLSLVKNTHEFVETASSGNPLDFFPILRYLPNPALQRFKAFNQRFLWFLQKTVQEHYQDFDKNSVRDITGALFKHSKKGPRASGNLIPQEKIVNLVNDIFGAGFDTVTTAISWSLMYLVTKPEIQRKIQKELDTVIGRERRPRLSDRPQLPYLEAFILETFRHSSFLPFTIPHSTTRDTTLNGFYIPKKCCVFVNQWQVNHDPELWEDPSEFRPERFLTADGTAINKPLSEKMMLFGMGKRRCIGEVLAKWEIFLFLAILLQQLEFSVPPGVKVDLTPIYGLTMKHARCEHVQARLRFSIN
# Method in brief: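 Compounds were incubated with CYP1A2 and a luminogenic proluciferin substrate for 10 min at room temperature before the reaction was started with NADPH regeneration solution. After 1 h, detection reagent was added and light output, proportional to CYP activity, was recorded.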
# [4] = biological target: Voltage-gated inwardly rectifying potassium channel KCNH2 (Homo sapiens) (UniProt Q12809); test: Human Ether-a-go-go-Related Gene (hERG) channel small molecule antagonists: fluorescence cell-based qHTS assay (AID 1671200); note: nearly all actives have a fitted effect of over 50% in size;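 for activity change, negative = inhibition: hERG-expressing U2OS cells given a thallium stimulus after FluxOR II dye loading; series mostly up to about 77 µM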
# Voltage-gated inwardly rectifying potassium channel KCNH2 (Homo sapiens), sequence (Q12809 whole entry, looked up): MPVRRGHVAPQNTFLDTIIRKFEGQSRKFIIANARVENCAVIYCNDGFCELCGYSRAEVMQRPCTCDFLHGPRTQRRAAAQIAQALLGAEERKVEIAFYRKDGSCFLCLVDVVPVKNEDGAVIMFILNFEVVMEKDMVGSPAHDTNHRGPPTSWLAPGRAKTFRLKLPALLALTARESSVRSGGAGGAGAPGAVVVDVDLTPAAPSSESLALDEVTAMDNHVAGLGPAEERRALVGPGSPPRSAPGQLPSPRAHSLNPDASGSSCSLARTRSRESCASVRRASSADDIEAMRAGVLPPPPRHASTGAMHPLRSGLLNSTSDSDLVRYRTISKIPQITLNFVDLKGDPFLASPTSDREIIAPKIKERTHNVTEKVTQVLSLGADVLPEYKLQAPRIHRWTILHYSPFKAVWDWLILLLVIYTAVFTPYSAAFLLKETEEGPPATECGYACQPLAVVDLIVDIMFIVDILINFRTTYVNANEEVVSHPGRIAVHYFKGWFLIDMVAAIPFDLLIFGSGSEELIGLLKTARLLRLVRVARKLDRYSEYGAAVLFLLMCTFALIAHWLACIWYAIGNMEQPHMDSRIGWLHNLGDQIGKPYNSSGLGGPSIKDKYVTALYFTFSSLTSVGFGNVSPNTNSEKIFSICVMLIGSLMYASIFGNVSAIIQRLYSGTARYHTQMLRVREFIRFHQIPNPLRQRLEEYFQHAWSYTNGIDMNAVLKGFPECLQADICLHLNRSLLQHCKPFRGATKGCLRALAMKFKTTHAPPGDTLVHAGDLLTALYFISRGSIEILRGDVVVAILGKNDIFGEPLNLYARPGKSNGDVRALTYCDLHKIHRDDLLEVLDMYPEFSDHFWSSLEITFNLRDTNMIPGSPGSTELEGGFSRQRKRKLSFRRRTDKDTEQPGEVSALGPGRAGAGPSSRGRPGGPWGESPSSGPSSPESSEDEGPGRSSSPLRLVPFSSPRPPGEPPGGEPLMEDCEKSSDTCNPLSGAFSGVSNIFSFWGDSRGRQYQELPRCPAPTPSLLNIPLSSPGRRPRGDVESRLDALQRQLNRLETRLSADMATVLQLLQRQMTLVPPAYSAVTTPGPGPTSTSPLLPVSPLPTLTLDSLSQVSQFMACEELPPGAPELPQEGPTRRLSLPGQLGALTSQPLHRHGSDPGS
# Method in brief: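 Measured: Tl+ flux via fluorescence (480/540 nm) in hERG-expressing U2OS cells after 1 h dye loading at room temperature.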
# [5] = biological target: Cytochrome P450 3A4 (Homo sapiens) (UniProt P08684); test: Cytochrome P450 Family 3 Subfamily A Member 4 (CYP3A4) small molecule antagonists: luciferase reporter qHTS assay (AID 1671201); note: nearly all actives have a fitted effect of over 50% in size; for activity change, negative = inhibition: series mostly up to about 120 µM
# Cytochrome P450 3A4 (Homo sapiens), sequence (P08684 whole entry, looked up): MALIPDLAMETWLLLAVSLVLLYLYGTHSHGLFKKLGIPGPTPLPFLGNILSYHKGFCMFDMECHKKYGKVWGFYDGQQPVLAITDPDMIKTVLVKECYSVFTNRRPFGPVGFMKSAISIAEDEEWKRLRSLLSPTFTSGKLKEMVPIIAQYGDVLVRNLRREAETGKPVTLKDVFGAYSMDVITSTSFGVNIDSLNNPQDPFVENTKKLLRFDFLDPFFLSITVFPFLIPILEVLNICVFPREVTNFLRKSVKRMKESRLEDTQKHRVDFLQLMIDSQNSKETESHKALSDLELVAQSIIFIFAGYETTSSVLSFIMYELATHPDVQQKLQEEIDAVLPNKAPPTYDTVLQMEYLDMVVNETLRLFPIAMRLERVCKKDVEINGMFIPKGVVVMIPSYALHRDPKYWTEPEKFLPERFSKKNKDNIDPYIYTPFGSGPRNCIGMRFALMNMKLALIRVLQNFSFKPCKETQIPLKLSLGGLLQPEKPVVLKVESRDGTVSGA
# Method in brief: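 Setup: enzyme-substrate mix, compound pin transfer, 10 min RT. Reaction: NADPH regeneration solution, 1 h RT. Readout: detection reagent stops turnover, luminescence measured after 20 min, expressed in relative luminescence units.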
# Potency is the fitted concentration of half-maximal effect.
structure (smiles),measurement,setting,value
CCOc1ccc2[nH]cc(C(=O)NCc3ccccc3)c(=O)c2n1,Potency,[1],79.6 µM (active)
same,Potency,[2],25.2 µM (active)
same,Potency,[3],31.7 µM (active)
same,Potency,[4],inactive
Oc1ccc(Sc2ccc(O)cc2)cc1,Potency,[1],37.3 µM (active)
same,Potency,[2],inactive
same,Potency,[3],41.9 µM (active)
same,Potency,[4],inactive
same,Potency,[5],37.3 µM (active)
O=C(O)C(c1ccc(Cl)cc1)c1ccc(Cl)cc1,Potency,[1],28.3 µM (active)
same,Potency,[2],15.9 µM (active)
same,Potency,[3],inactive
same,Potency,[4],inactive
c1ccc(OCc2ccc(CCCN3CCOCC3)cc2)cc1,Potency,[1],38.9 µM (active)
same,Potency,[2],38.9 µM (active)
same,Potency,[3],inactive
same,Potency,[4],12 µM (active)
Cc1nc2ccccc2n1Cc1ccc(Cl)cc1,Potency,[1],3.09 µM (active)
same,Potency,[2],13.8 µM (active)
same,Potency,[3],7.23 µM (active)
same,Potency,[4],inactive
Cc1c(Cn2ccnc2)c2ccccc2n1CCC(=O)O,Potency,[1],34.7 µM (active)
same,Potency,[2],3.09 µM (active)
same,Potency,[3],12.3 µM (active)
same,Potency,[4],inactive
CCCC[C@H]1CN(CC2CCOCC2)C(=O)OC12CCN(C1(C)CCN(C(=O)c3c(C)ncnc3C)CC1)CC2,Potency,[1],inactive
same,Potency,[2],inactive
same,Potency,[3],35.2 µM (active)
same,Potency,[4],12.2 µM (active)
COCCOCCOCCOCCOC,Potency,[1],inactive
same,Potency,[2],inactive
same,Potency,[3],35.6 µM (active)
same,Potency,[4],inactive
same,Potency,[5],inactive
CCCCOC(=O)c1ccccc1C(=O)OCC(CC)CCCC (stereo not given),Potency,[1],6.33 µM (active)
same,Potency,[2],12.6 µM (active)
same,Potency,[3],12.6 µM (active)
same,Potency,[4],inactive
COC(=O)CSc1cc(N=c2sc(=O)n3n2CCCC3)c(F)cc1Cl,Potency,[1],31.7 µM (active)
same,Potency,[2],8.94 µM (active)
same,Potency,[3],3.17 µM (active)
CCOC(=O)C1=C(C)NC(C)=C(C(=O)OC)C1c1cccc([N+](=O)[O-])c1 (stereo not given),Potency,[1],1.55 µM (active)
same,Potency,[2],0.977 µM (active)
same,Potency,[3],inactive
same,Potency,[4],inactive
COc1ccc2[nH]c(S(=O)Cc3ncc(C)c(OC)c3C)nc2n1 (stereo not given),Potency,[1],34.7 µM (active)
same,Potency,[2],17.4 µM (active)
same,Potency,[3],24.5 µM (active)
same,Potency,[4],inactive
N#Cc1cc2ccccc2c2ccccc12,Potency,[1],35.8 µM (active)
same,Potency,[2],35.8 µM (active)
same,Potency,[3],0.0636 µM (active)
same,Potency,[4],inactive
CCCCCCOC(=O)CCC,Potency,[1],inactive
same,Potency,[2],inactive
same,Potency,[3],inactive
same,Potency,[4],inactive
same,Potency,[5],inactive
Oc1ccc2c(c1)OCO2,Potency,[1],19.9 µM (active)
same,Potency,[2],9.95 µM (active)
same,Potency,[3],31.5 µM (active)
same,Potency,[4],inactive
same,Potency,[5],22.3 µM (active)
O=C(CCN1CCN2CCCC2C1)N1c2ccccc2Sc2ccc(Cl)cc21 (stereo not given),"activity change, negative = inhibition",[1],-4.46% [at 23.6 µM]
same,"activity change, negative = inhibition",[2],11.9% [at 23.6 µM]
same,"activity change, negative = inhibition",[3],-23.8% [at 23.6 µM]
CCCOc1ccc2nc(NC(=O)OC)[nH]c2c1,Potency,[1],inactive
same,Potency,[2],inactive
same,Potency,[3],inactive
same,Potency,[4],inactive
same,Potency,[5],inactive
Cl/C(=C\n1cncn1)c1ccc(Cl)cc1Cl,Potency,[1],1.38 µM (active)
same,Potency,[2],15.5 µM (active)
same,Potency,[3],1.55 µM (active)
same,Potency,[4],inactive
same,Potency,[5],inactive
CCN(CC)CCNC(C(=O)OCCC(C)C)c1ccccc1 (stereo not given),Potency,[1],inactive
same,Potency,[2],inactive
same,Potency,[3],inactive
same,Potency,[4],9.52 µM (active)
CC[C@H](C)[C@@H](C(=O)O)n1sc2ccccc2c1=O,Potency,[1],inactive
same,Potency,[2],inactive
same,Potency,[3],25.2 µM (active)
same,Potency,[4],inactive
same,Potency,[5],inactive
O=S1(=O)c2cccc3cccc(c23)N1CCCN1CCN(c2ccc(F)cc2)CC1,Potency,[1],24.5 µM (active)
same,Potency,[2],inactive
same,Potency,[3],15.5 µM (active)
CCOC(=O)[C@H](CCc1ccccc1)N[C@H]1CCc2ccccc2N(CC(=O)O)C1=O,Potency,[1],6.92 µM (active)
same,Potency,[2],8.71 µM (active)
same,Potency,[3],12.9 µM (active)
CCCc1ccccc1,Potency,[1],inactive
same,Potency,[2],inactive
same,Potency,[3],inactive
same,Potency,[4],inactive
same,Potency,[5],inactive
O=C1[C@H](CC[C@H](O)c2ccc(F)cc2)[C@@H](c2ccc(O)cc2)N1c1ccc(F)cc1,Potency,[1],2.75 µM (active)
same,Potency,[2],8.71 µM (active)
Nc1nc(N)c(-c2ccccc2)s1,Potency,[1],inactive
same,Potency,[2],inactive
same,Potency,[3],30.9 µM (active)
same,Potency,[4],inactive
C=CC[N+]1([C@H]2C[C@H]3[C@@H]4CC[C@H]5C[C@H](OC(C)=O)[C@@H](N6CCCCC6)C[C@]5(C)[C@H]4CC[C@]3(C)[C@H]2OC(=O)CC)CCCCC1,Potency,[1],inactive
same,Potency,[2],inactive
same,Potency,[3],inactive
same,Potency,[4],inactive
C=C(C)C(=O)OC(C)C,Potency,[1],inactive
same,Potency,[2],inactive
same,Potency,[3],inactive
same,Potency,[4],inactive
same,Potency,[5],inactive
O=C(Nc1ccccc1)OCC(CN1CCCCC1)OC(=O)Nc1ccccc1 (stereo not given),Potency,[1],8.71 µM (active)
same,Potency,[2],17.4 µM (active)
same,Potency,[3],inactive
same,Potency,[4],6.01 µM (active)
CCCCc1cc2ccccc2c(OCCN(C)C)n1,Potency,[1],inactive
same,Potency,[2],inactive
same,Potency,[3],0.436 µM (active)
same,Potency,[4],3.38 µM (active)
same,Potency,[5],inactive
NC(N)=N/N=C/c1c(Cl)cccc1Cl,Potency,[1],inactive
same,Potency,[2],inactive
same,Potency,[3],15.5 µM (active)
same,Potency,[4],inactive
same,Potency,[5],inactive
Cc1ccc(C(N)=O)cc1N,Potency,[1],44.8 µM (active)
same,Potency,[2],inactive
same,Potency,[3],35.6 µM (active)
same,Potency,[4],inactive
same,Potency,[5],inactive
CCN1CCC[C@H]1CNC(=O)c1c(OC)ccc(Br)c1OC,Potency,[1],inactive
same,Potency,[2],inactive
same,Potency,[3],inactive
same,Potency,[4],inactive
same,Potency,[5],inactive
CCCC(=O)OCC,Potency,[1],inactive
same,Potency,[2],12.6 µM (active)
same,Potency,[3],inactive
same,Potency,[4],inactive
same,Potency,[5],inactive
CCCCCCCCCCCCCCCCCBr,"activity change, negative = inhibition",[1],4.88% [at 23.6 µM]
same,"activity change, negative = inhibition",[2],0.482% [at 23.6 µM]
same,"activity change, negative = inhibition",[3],-12.4% [at 23.6 µM]
same,"activity change, negative = inhibition",[4],7.46% [at 15.8 µM]
same,"activity change, negative = inhibition",[5],1.19% [at 23.6 µM]
CCCCOC(O)CC (stereo not given),Potency,[1],inactive
same,Potency,[2],inactive
same,Potency,[3],inactive
same,Potency,[4],inactive
same,Potency,[5],inactive
